DAX1 inh-1: inhibits human nuclear receptor DAX1; HEK293 Gal4-DAX1 luciferase reporter, luminescence; 340,000 compounds, 0.99% hits; P51843; inhibition, % at 6.75 µM; AID 504766;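 active means inhibition above the mean over all tested compounds plus 3 SD, cut at about 4.2% in these data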;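 further: 0% = DAX1-transfected cells with DMSO and 100% = empty-vector control cells with DMSO; inhibition shows as a rise in luminescence from relieved DAX1 repression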
Target sequence (P51843 207-470 limits assumed): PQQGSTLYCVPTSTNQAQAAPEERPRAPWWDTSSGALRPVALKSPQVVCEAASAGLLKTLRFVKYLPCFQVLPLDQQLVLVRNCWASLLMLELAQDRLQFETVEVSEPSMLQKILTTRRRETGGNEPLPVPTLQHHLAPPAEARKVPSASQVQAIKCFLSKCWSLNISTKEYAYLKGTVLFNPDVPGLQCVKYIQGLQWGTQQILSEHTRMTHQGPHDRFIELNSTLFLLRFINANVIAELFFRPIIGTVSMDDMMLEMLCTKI
ssDAF12 agonist: activators of S. stercoralis DAF-12 nuclear receptor; HEK293 ssDAF-12/GRIP1 lit1-tk-luc reporter, luminescence; % of 3 µM dafachronic acid response; activation, % at 6.8 µM; 370,000 compounds, 1% hits; AID 652126;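 active means activation above the mean over all tested compounds plus 3 SD, cut at about 0.9% in these data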;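 further: 0% = DMSO-only wells and 100% = 3 µM delta7-dafachronic acid wells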
hgDAF12 agonist: agonists of H. glycines DAF-12 nuclear receptor; AID 687014; 370,000 compounds, 1.8% hits; activation, % at 6.8 µM; HEK293 GAL4-hgDAF12 UAS-luciferase reporter, agonist luminescence; normalized to butyrate control;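 active means activation above a cutoff set at the mean of all screened compounds plus 3 SD, cut at about 10% in these data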;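 further: 0% = DMSO wells and 100% = sodium butyrate wells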
DAX1 inh-2: DAX1 (NR0B1) inhibition, primary screen. 370,000 compounds, 1.1% hits. inhibition, % at 6.8 µM. HEK293T StAR-luciferase reporter, SF-1/DAX-1 repression relief;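 active means inhibition above the mean over all tested compounds plus 3 SD, cut at about 3.6% in these data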;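 further: 0% = DAX-1 cells with DMSO and 100% = cells lacking DAX-1 with DMSO; higher inhibition means more luminescence from relief of DAX-1 repression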
hcDAF12 agonist: activators of H. contortus DAF-12 nuclear receptor; HEK293 hcDAF-12 lit1-tk-luc reporter, luminescence; 0% DMSO, 100% Δ7-dafachronic acid; activation, % at 6.8 µM; 370,000 compounds, 1.4% hits; AID 652067;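 active means activation above the mean of all tested compounds plus 3 SD, cut at about 5.5% in these data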;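 further: 100% = response to 3 µM Δ7-dafachronic acid high control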
Active calls of the source: *; nt = not tested or not shown. Hits are enriched below; roughly 4.1% of the tested compounds scored in any of these assays.

SMILES	DAX1 inh-1	ssDAF12 agonist	hgDAF12 agonist	DAX1 inh-2	hcDAF12 agonist
c1ccc2c(c1)Cn1nc(Cc3nc4c(s3)CCCC4)nc1-2	4.4*	-1	6	0	5.7*
NC(=O)CSCc1nc2ccccc2s1	0	1	2	0	6.0*
COc1ccccc1S(=O)Cc1ccc(C(=O)NC2CCCC2)o1 (centres undefined)	5.5*	-1	-2	1	-1
O=C(NCCc1ccc2c(c1)OCO2)c1cc(-c2ccccc2)c(N2CCOCC2)s1	nt	-1	-5	-1	-3
CC1CCN(CC(=O)NC2CCCCC2)CC1	4.3*	0	-1	0	-1
C[C@@H]1CN([C@@H](C)COC(=O)C(C)(C)C)C(=O)c2cc(NC(=O)Nc3ccccc3)ccc2O[C@@H](C)CCCCO[C@H]1CN(C)S(=O)(=O)c1ccc(F)cc1	nt	-1	-1	nt	-2
Cc1ccc(C(=O)C2CCN(CC(=O)N3CCCC3)CC2)cc1	nt	-1	1	-1	-2
COc1ccc(-c2noc(C3CCCN(C(=O)Nc4ccccc4F)C3)n2)cc1 (centres undefined)	-2	-1	11*	1	0
O=C(OCc1cccc(F)c1)c1ccc2c(=O)n3c(nc2c1)CCC3	4.5*	-1	2	0	-2
N#Cc1ccc(Cn2ccc3ccc(-c4ccc5ccn(C(=O)C6CCCCC6)c5c4)cc32)cc1	nt	0	5	-2	-2
CCNc1sc(C(=O)c2cccs2)c(N)c1-c1nc2ccccc2s1	2	0	9	0	3
COc1ccc(-c2nnn3c2Cn2c4ccccc4c(=O)n2[C@@H](C)C3)cc1	nt	-2	0	-2	-4
CC1(C)Cc2nc3[nH]c(=S)[nH]c(=O)c3cc2CO1	4.8*	-1	1	1	0
COc1ccc2c(CN(Cc3ccccc3)Cc3ccccc3)cc(=O)oc2c1	nt	-1	1	-1	-1
Nc1ccccc1Sc1nc2ccccc2[nH]1	0	0	1	3	8.9*
Oc1cccc(C=NCc2ccccc2)c1O	-1	-1	-1	-1	-1
Cc1ccc2c(CN3CC(C)CC(C)C3)cc(=O)oc2c1 (centres undefined)	0	-1	-2	0	0
Cc1ccc(NC(=O)OCc2cc(-c3ccccc3)on2)cc1	3	-1	1	0	0
N=c1oc2ccccc2cc1C(=O)Nc1ccccc1	4	0	13*	2	5.9*
CCNC(=S)N/N=C/c1c(C)nn(-c2cccc(Cl)c2)c1Cl	-1	-1	1	0	0
COc1ccc(OC)c(C(C)NC(=O)c2ccc(Br)cc2)c1 (centres undefined)	8.4*	-2	0	0	0
Cc1nc(/C(N)=N/OC(=O)c2c(-c3ccccc3Cl)noc2C)cs1	5.9*	-2	-3	0	0
OC(COc1ccc2ccccc2c1)CN1CCN(c2ccc(F)cc2)CC1 (centres undefined)	6.9*	0	0	0	0
CCOC(=O)c1ccc(N2N=C(C)/C(=C/C=C/c3ccco3)C2=O)cc1	0	-1	1	0	1
COc1ccc(-c2cc3ccc(OCC(N)=O)cc3oc2=O)cc1OC	0	-1	2	0	2
SMILES	DAX1 inh-1	ssDAF12 agonist	hgDAF12 agonist	DAX1 inh-2	hcDAF12 agonist
COc1cccc(C(=O)Oc2ccccc2/C=C\C(=O)c2cc3ccccc3o2)c1	-1	1.6*	10	0	6.5*
CS(=O)(=O)N[C@@H]1C[C@@H]2O[C@H](CO)CC[C@@H]2O[C@@H]1CCc1ccc(/C=C/c2ccccc2)cc1	nt	-1	-6	-3	-4
Cc1c(CC(=O)O)c(=O)oc2c(C)c(OCc3nn[nH]n3)ccc12	0	-1	-2	0	0
O=C1C=CC2=C3c4cc(O)c(O)cc4CC3(O)COC2=C1O (centres undefined)	5.2*	-1	-2	1	0
COc1cc(NC(=O)CSc2nnc3c(C)cc4cc(C)cc(C)c4n23)c(C(=O)O)cc1OC	-1	0	11*	0	1
CCC(NC(=O)c1ccc2c(ccn2Cc2cccc(-c3ccc(C(=O)O)cc3)c2)c1)c1ccccc1 (centres undefined)	nt	-1	-2	-2	1
Cc1nn(-c2ccccc2)cc1/C=N/O	5.2*	-1	4	1	-1
COc1ccc(OC)c(/C=C/C(=O)NC2=NCCS2)c1	0	-1	2	1	2
CN(C)/C=N/c1cnc(C(=O)c2ccc(Cl)cc2)n1C	3	0	12*	3	6.4*
CC(C)=CCN1CCN(Cc2c[nH]c3ccccc23)CC1CCO (centres undefined)	0	0.9*	3	0	3

High-throughput results as filed in PubChem BioAssay.
